Targets with a hit are over-represented here; the source holds about 7,900 in all. About 0.6% of all pairs of compound and target were hits.
Assays:
Assay in all cases: log2 fold change, soluble protein after heating vs DMSO (PISA); higher = thermal stabilisation; K562 cells, 10 uM, 30 min; active = over 0.2 and 3.5 SD of the protein, either way, in both replicates (recomputed)
[1] = compound: C1=CC=C(C=C1)[C@H](COC2=CC3=C(C=C2)NC(=O)N3)NC(=O)C4=CC=CN(C4=O)CC5=CC(=C(C=C5)F)F
How it was run: (§1)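 K562 cells at 2×10^6 cells/mL were exposed to 10 μM compound for 30 min, then aliquots were heated for 3 min across 48°C-58°C, pooled, and extracted in PBS containing 0.5% NP-40 at 4°C. The supernatant after 21,000xg for 90 min was taken as soluble protein and measured by TMTpro 16plex LC-MS/MS with channel sums equalised. Thermal stability is reported relative to control samples, with values from duplicates. Fold changes are given on a log2 scale.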

[2] = compound: CC1=C(SC2=C1C(=N[C@H](C3=NN=C(N32)C)CC(=O)N)C4=CC=C(C=C4)Cl)C
How it was run: as §1

[3] = compound: CC1=C2C(=CC=C1)N=C(N(C2=O)C3=CC=CC=C3C)CN4C=NC5=C(N=CN=C54)N
How it was run: as §1

[4] = compound: Cc1sc2c(c1C)C(c1ccc(Cl)cc1)=N[C@@H](CC(=O)OC(C)(C)C)c1nnc(C)n1-2
How it was run: as §1

[5] = compound: c1ccc([C@@H]2C[C@H]2NC2CCNCC2)cc1
How it was run: as §1

Measured: log2 fold change

RSF1 (UniProt Q96T23)
inactive: [1] -0.102 | [2] 0.091 | [3] 0.096 | [4] -0.061 | [5] -0.018

RBM27 (UniProt Q9P2N5)
inactive: [1] -0.015 | [2] 0.005 | [3] 0.049 | [4] 0.029 | [5] -0.01

RIC8A isoform 3 (UniProt Q9NPQ8)
inactive: [1] -0.033 | [2] 0.02 | [3] 0.015 | [4] -0.041 | [5] -0.094

RAPGEF4 (UniProt Q8WZA2)
inactive: [1] -0.038 | [2] 0.152 | [3] 0.268 | [4] -0.028 | [5] -0.176

SEC24A (UniProt O95486)
inactive: [1] -0.022 | [2] 0.02 | [3] 0.014 | [4] -0.027 | [5] -0.021

RSRC2 (UniProt Q7L4I2)
inactive: [1] 0.034 | [2] 0 | [3] -0.045 | [4] 0.022 | [5] 0.085

RNF167 (UniProt Q9H6Y7)
inactive: [1] -0.025 | [2] -0.011 | [3] 0.002 | [4] -0.017 | [5] 0.001

RFC3 (UniProt P40938)
inactive: [1] -0.005 | [2] 0.028 | [3] 0.029 | [4] -0.019 | [5] -0.074

SDCBP (UniProt O00560)
inactive: [1] 0.029 | [2] -0.031 | [3] -0.067 | [4] 0.04 | [5] -0.102

RETSAT (UniProt Q6NUM9)
inactive: [1] 0.028 | [2] 0.114 | [3] 0.119 | [4] -0.15 | [5] 0.042

RAP2C (UniProt Q9Y3L5)
inactive: [1] 0 | [2] 0.055 | [3] -0.012 | [4] 0.038 | [5] -0.011

RRP9 (UniProt O43818)
inactive: [1] 0.036 | [2] -0.136 | [3] 0.02 | [4] 0.015 | [5] 0.1

SLC12A5 (UniProt Q9H2X9)
inactive: [1] 0.102 | [2] 0.099 | [3] 0.066 | [4] -0.064 | [5] 0.055

RBM39 (UniProt Q14498)
inactive: [1] 0.015 | [2] -0.004 | [3] -0.02 | [4] 0.019 | [5] 0.158

RELA (UniProt Q04206)
inactive: [1] -0.013 | [2] 0.056 | [3] 0.03 | [4] 0.031 | [5] 0.008

RPL38 (UniProt P63173)
inactive: [1] 0.012 | [2] -0.03 | [3] -0.046 | [4] 0.053 | [5] 0.013

RARS2 (UniProt Q5T160)
inactive: [1] 0.021 | [2] 0.046 | [3] 0.044 | [4] -0.026 | [5] -0.007

RIPK1 (UniProt Q13546)
Sequence of UniProt Q13546 (Q13546 whole entry, looked up): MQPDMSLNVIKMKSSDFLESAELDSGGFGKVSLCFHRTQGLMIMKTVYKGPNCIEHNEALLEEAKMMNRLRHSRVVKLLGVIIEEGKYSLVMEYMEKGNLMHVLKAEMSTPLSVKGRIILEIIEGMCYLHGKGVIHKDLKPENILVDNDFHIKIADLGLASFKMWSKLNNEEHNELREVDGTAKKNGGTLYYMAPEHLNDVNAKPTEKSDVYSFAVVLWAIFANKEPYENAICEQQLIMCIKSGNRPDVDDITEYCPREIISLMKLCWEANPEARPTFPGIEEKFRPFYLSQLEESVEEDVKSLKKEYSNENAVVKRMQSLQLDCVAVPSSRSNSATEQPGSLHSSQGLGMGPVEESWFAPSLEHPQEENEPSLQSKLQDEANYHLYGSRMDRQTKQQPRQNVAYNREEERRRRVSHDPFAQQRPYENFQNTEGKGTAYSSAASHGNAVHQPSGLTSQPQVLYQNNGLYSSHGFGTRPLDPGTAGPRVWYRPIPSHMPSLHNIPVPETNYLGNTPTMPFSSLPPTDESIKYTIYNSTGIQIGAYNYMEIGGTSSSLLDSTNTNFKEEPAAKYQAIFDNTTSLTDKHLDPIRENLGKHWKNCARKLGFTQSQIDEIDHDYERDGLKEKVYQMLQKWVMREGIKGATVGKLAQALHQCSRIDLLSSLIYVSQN
inactive: [1] -0.058 | [2] -0.134 | [3] 0.033 | [4] -0.048 | [5] -0.049

RBM26 isoform 2 (UniProt Q5T8P6)
Sequence of UniProt Q5T8P6 (Q5T8P6 whole entry, looked up): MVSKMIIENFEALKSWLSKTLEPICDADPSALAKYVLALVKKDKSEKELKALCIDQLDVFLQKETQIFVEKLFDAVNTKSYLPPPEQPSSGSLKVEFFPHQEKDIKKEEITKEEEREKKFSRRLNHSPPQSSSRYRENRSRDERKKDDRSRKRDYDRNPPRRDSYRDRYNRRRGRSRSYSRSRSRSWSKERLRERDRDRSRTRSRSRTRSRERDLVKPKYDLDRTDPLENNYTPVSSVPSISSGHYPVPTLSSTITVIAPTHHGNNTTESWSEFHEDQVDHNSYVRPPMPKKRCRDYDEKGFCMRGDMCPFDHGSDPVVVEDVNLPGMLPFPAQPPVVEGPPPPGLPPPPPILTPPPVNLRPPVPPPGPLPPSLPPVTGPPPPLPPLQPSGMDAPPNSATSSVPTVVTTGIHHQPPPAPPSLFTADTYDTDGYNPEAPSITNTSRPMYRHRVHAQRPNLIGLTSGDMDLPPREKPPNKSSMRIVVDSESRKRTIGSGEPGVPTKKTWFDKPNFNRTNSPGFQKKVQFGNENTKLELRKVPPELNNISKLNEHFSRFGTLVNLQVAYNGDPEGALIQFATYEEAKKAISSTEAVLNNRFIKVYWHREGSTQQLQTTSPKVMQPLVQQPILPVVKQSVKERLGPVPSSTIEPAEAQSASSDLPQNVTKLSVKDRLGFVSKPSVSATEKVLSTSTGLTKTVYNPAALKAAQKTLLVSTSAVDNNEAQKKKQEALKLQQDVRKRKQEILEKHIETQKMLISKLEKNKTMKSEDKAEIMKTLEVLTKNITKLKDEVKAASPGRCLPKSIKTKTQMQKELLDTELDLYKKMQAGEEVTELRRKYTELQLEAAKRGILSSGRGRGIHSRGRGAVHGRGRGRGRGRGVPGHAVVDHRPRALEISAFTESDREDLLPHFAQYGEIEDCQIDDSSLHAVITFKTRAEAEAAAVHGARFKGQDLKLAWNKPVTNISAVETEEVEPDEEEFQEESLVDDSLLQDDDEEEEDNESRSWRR
inactive: [1] -0.068 | [2] 0.016 | [3] 0.144 | [4] -0.011 | [5] 0.012

SAMSN1 isoform 3 (UniProt Q9NSI8)
Sequence of UniProt Q9NSI8 (Q9NSI8 whole entry, looked up): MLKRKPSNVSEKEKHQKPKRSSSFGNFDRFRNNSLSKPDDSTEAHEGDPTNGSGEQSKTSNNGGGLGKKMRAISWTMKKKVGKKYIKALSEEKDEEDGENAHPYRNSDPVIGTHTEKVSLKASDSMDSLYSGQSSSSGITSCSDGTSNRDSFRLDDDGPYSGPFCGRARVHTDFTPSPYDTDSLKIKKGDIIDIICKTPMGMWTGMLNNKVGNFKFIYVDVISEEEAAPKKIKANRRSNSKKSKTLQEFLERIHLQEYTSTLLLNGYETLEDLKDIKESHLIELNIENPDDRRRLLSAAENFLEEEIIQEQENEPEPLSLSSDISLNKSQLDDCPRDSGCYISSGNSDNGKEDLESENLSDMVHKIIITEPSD
inactive: [1] -0.028 | [2] 0.014 | [3] 0.025 | [4] -0.01 | [5] -0.01

SDHC (UniProt Q99643)
inactive: [1] -0.052 | [2] 0.004 | [3] -0.056 | [4] -0.018 | [5] 0.163

RRP36 (UniProt Q96EU6)
Sequence of UniProt Q96EU6 (Q96EU6 whole entry, looked up): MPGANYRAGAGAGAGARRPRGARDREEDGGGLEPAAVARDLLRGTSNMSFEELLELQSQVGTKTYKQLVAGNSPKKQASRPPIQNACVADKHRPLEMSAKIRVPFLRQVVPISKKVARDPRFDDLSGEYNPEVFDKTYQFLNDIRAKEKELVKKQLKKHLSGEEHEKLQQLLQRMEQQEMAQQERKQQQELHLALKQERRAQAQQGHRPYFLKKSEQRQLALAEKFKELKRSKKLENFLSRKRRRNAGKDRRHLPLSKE
inactive: [1] 0.119 | [2] -0.266 | [3] -0.228 | [4] 0.245 | [5] 0.019

RPL31 (UniProt P62899)
inactive: [1] 0.106 | [2] -0.241 | [3] -0.22 | [4] 0.202 | [5] 0

RPS25 (UniProt P62851)
inactive: [1] 0.046 | [2] -0.166 | [3] -0.139 | [4] 0.09 | [5] 0.002

RAB3IL1 (UniProt E9PK89)
inactive: [1] 0.05 | [2] 0.259 | [3] -0.107 | [4] 0.15 | [5] -0.136

SCAMP2 (UniProt O15127)
inactive: [1] 0.061 | [2] 0.026 | [3] -0.041 | [4] -0.105 | [5] -0.048

RPS6KA3 (UniProt P51812)
inactive: [1] -0.044 | [2] 0.05 | [3] 0.036 | [4] -0.034 | [5] -0.006

RPP14 (UniProt O95059)
inactive: [1] 0.044 | [2] -0.023 | [3] -0.028 | [4] 0.002 | [5] -0.009

SENP6 (UniProt Q9GZR1)
Sequence of UniProt Q9GZR1 (Q9GZR1 whole entry, looked up): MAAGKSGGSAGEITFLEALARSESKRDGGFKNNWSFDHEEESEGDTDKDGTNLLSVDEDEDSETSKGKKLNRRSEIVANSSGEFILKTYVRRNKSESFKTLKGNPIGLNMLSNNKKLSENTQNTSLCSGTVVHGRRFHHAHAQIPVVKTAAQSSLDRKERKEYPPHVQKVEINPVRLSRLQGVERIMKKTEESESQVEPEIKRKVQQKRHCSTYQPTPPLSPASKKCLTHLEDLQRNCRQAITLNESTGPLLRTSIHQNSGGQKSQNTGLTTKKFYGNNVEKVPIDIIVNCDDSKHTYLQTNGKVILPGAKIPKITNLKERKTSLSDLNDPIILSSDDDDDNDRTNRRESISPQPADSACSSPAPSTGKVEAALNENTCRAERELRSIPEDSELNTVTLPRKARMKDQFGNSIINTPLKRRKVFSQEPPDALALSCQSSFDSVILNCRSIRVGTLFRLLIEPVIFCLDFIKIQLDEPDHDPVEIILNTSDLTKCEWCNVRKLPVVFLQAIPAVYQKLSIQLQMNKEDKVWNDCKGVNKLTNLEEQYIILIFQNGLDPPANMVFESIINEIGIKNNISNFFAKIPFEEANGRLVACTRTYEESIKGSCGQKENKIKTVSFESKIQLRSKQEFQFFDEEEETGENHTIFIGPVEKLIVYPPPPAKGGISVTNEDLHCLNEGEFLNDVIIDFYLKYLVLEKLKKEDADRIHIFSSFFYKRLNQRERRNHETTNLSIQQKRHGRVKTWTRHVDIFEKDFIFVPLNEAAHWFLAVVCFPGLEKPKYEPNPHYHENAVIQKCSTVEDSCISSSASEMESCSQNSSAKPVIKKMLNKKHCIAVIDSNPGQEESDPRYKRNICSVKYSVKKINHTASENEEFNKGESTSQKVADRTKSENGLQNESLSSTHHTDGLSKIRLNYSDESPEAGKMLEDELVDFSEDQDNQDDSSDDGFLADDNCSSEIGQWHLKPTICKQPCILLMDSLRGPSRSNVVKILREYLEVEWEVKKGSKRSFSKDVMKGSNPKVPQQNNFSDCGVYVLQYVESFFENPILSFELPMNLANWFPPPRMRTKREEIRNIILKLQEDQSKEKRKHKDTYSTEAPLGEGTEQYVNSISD
inactive: [1] 0.023 | [2] 0.014 | [3] 0.048 | [4] 0.022 | [5] 0.056

SEC31A (UniProt O94979)
inactive: [1] -0.067 | [2] 0.034 | [3] 0.09 | [4] -0.03 | [5] -0.006

RAB3IL1 (UniProt Q8TBN0)
inactive: [1] 0.018 | [2] -0.013 | [3] 0.078 | [4] -0.03 | [5] -0.076

RNF220 (UniProt Q5VTB9)
inactive: [1] 0.004 | [2] 0.072 | [3] 0.14 | [4] -0.045 | [5] 0.038

RCN3 (UniProt Q96D15)
inactive: [1] 0.016 | [2] 0.032 | [3] -0.061 | [4] -0.01 | [5] 0.023

SH3PXD2B (UniProt A1X283)
Sequence of UniProt A1X283 (A1X283 whole entry, looked up): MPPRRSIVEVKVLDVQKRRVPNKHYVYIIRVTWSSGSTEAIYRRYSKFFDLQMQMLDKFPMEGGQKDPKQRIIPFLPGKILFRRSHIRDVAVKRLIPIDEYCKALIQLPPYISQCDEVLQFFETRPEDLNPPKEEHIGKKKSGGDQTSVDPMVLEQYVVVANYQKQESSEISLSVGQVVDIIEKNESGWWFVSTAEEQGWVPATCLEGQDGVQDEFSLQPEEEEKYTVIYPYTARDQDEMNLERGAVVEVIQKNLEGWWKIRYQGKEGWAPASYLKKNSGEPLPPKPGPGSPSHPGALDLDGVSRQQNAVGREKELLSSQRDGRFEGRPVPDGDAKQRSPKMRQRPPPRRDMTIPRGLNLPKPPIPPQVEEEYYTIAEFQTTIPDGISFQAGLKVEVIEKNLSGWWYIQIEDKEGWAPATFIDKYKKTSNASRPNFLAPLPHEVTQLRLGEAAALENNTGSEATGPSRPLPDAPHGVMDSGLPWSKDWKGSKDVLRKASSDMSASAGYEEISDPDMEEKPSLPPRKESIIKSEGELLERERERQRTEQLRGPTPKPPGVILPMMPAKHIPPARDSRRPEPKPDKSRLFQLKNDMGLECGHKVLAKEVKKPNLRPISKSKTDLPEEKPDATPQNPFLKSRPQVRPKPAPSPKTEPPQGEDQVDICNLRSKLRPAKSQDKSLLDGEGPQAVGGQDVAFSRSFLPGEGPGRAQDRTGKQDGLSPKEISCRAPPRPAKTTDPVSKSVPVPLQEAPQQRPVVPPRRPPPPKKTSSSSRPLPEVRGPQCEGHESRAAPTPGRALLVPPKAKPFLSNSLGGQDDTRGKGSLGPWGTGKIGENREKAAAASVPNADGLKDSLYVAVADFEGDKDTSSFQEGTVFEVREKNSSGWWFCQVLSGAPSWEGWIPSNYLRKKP
inactive: [1] 0.07 | [2] 0.029 | [3] 0.001 | [4] -0.038 | [5] -0.046

RB1 (UniProt P06400)
inactive: [1] -0.038 | [2] 0.064 | [3] 0.048 | [4] 0.011 | [5] 0

SH3GL1 (UniProt Q99961)
inactive: [1] -0.073 | [2] 0 | [3] 0.118 | [4] 0.002 | [5] -0.049

RNPEP (UniProt Q9H4A4)
inactive: [1] -0.043 | [2] 0.05 | [3] 0.047 | [4] -0.015 | [5] -0.021

RNASET2 (UniProt O00584)
Sequence of UniProt O00584 (O00584 whole entry, looked up): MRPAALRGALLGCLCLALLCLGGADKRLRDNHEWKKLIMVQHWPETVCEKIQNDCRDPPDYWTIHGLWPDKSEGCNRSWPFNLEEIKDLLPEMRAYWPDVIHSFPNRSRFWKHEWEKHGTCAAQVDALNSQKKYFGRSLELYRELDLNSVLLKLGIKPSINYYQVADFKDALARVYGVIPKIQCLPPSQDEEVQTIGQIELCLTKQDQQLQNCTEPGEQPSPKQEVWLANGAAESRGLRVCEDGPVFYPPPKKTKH
inactive: [1] 0.037 | [2] -0.038 | [3] 0.063 | [4] -0.013 | [5] 0.012

RNASEH2A (UniProt O75792)
inactive: [1] -0.008 | [2] 0.065 | [3] 0.183 | [4] -0.025 | [5] -0.01

RAD50 isoform 2 (UniProt Q92878)
inactive: [1] -0.006 | [2] 0.017 | [3] 0.061 | [4] 0 | [5] 0.014

RAB8B (UniProt Q92930)
inactive: [1] 0.004 | [2] -0.006 | [3] -0.222 | [4] 0.033 | [5] -0.062

RBM22 (UniProt Q9NW64)
Sequence of UniProt Q9NW64 (Q9NW64 whole entry, looked up): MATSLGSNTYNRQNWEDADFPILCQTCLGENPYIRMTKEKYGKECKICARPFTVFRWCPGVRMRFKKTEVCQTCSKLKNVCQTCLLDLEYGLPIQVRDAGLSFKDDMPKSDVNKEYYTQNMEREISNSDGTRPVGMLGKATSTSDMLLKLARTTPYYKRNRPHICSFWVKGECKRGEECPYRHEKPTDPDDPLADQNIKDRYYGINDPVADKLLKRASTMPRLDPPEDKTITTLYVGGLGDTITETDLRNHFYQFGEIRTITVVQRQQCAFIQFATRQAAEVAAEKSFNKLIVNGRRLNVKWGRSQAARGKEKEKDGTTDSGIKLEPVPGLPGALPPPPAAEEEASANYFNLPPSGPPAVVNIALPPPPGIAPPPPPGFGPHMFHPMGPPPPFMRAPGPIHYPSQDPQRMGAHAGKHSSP
inactive: [1] 0.033 | [2] -0.022 | [3] -0.013 | [4] 0.027 | [5] 0.049
